Inconclusive results are not listed. Where a call stands in place of a potency, no number is given. Calls of active or inactive are those of the source. Calls come from the whole dose curve; as a rule, active = well fitted curve in the direction sought with a large enough effect; inconclusive = small, poorly fitted or top-dose-only effect, or another doubt; inactive = no such curve, though single readings can be large; an effect the other way counts as inactive or inconclusive.

A short description of the first assay: S16 Schwann cell viability assay (CellTiter-Glo assay) (AID 624031).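 Note: cellular ATP luminescence as a viability measure; nearly all actives have a fitted effect of over 70% in size.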 The note with it: S16 rat Schwann cells viability, 24 h; series mostly up to 57.5 µM. The gist of the method:
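Untransfected S16 rat Schwann cells; compound 24 h, 37 °C/5% CO2; CellTiter-Glo ATP luminescence. % activity vs no-cell wells and DMSO controls (0%); concentration-effect curves classed by r2, response magnitude, activity.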
On the technique in general: In ATP-based viability assays light output follows the ATP content of the culture.
For `O=C1CC[C@@]2(O)C3Cc4ccc(O)c5c4C2(CCN3CC2CC2)[C@H]1O5` (stereo partly drawn), the Potency result is “inactive”. Same read-out and setting: with `OC(c1ccccc1)(c1ccccc1)C1CN2CCC1CC2` (stereo not drawn) the entry was “inactive”; with `O=S(=O)(O)c1cc(O)ccc1O`, “inactive”; with `COc1ccc(OC)c(C(O)C(C)N)c1` (stereo not drawn), “inactive”. The same measure, in the same setting: the value for `Cn1sc(Cl)cc1=O` was “inactive”; that for `CCCCNCC(O)c1ccc(O)cc1` (stereo not drawn) was “inactive”; that for `CCC1C(C)=NN=C(c2ccc(OC)c(OC)c2)c2cc(OC)c(OC)cc21` (stereo not drawn) was “inactive”.

In the case of `CCC1(CC)C(=O)NC(=O)N(C)C1=O`, the Potency result is “inactive”.

Consider `O=C1CN=C(c2ccccc2)c2cc(Cl)ccc2N1CC1CC1`, for which the Potency result was “inactive”. `CC(C)(O)C1C2OC(=O)C1C1(O)CC3OC34C(=O)OC2C14C` (stereo not drawn): the Potency result was “inactive”. Still for that read-out and setting: with `CNC(=O)Oc1ccccc1C(=O)Nc1ccccc1` the entry was “inactive”. With `C=CCC1(C(C)CCC)C(=O)N=C(S)NC1=O` (stereo not drawn), the Potency result is “inactive”. Still for that read-out and setting: with `O=C(OCCN1CCCCC1)C(O)(c1ccccc1)c1ccccc1` the entry was “inactive”; with `CCCC(C)C1(CC)C(=O)NC(=O)NC1=O` (stereo not drawn), “inactive”.

The nature of a further assay: S16 Schwann cell PMP22 intronic element firefly luciferase assay (AID 624032). Note: nearly all actives have a fitted effect of over 30% in size. Note: potency is the fitted concentration of half-maximal effect. Conditions: S16 rat Schwann cells, PMP22 element FLuc, 24 h; series mostly up to 57.5 µM. The gist of the method:
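Rat S16 Schwann cells stably carrying a PMP22 intronic element-driven Fluc reporter were seeded overnight, then exposed to compounds for 24 h at 37 °C. Luminescence was normalized to PTC124 (positive control) and DMSO (0% activity).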
For the molecule `CCC(N)Cc1c[nH]c2ccccc12` (stereo not drawn), the Potency result is “inactive”.

In the case of `O=C(NC(=O)c1c(F)cccc1F)Nc1ccc(Cl)c(Oc2ncc(C(F)(F)F)cc2Cl)c1`, the Potency entry was “inactive”. Regarding `C[N+]1(C)CCCCC1COC(=O)C(O)(c1ccccc1)c1ccccc1` (stereo not drawn), the Potency result is “inactive”.

Consider `C=CCN1CC[C@]23c4c5ccc(O)c4O[C@H]2[C@@H](O)C=C[C@H]3[C@H]1C5`, for which the Potency result was “inactive”. Still for that read-out and setting: with `FC(F)OC(F)(F)C(F)Cl` (stereo not drawn) the entry was “inactive”. On to `O=P(O)(O)C(Cl)(Cl)P(=O)(O)O`, for which the Potency entry was “inactive”. On to `C#CC(C)(O)CC` (stereo not drawn), for which the Potency result is “inactive”. The same measure, in the same setting: with `CC(=O)O[C@H]1CC[C@H]2[C@@H]3CCC4=CC(=O)CCC4=C3C=C[C@]12C` the figure was 8.09 µM (active); with `CN1C2CCC1CC(OC(c1ccccc1)c1ccc(Cl)cc1)C2` (stereo not drawn), 25.6 µM (active).

`CNC(C)C(O)c1ccc(O)cc1` (stereo not drawn): the Potency was 2.28 µM (active).

On to `CC1CCC(C(C)C)C(OC(=O)c2ccccc2N)C1` (stereo not drawn), for which the Potency entry is “inactive”.

As to `O=C1CN(O)C(c2ccccc2)=c2cc(Cl)ccc2=N1`, the Potency result was “inactive”. Same read-out and setting: the value for `CCON=O` was “inactive”; that for `CN1CCCC(=C(c2cccs2)c2cccs2)C1` was “inactive”.

Take `CCC(C)(S(=O)(=O)CC)S(=O)(=O)CC`: the Potency result was “inactive”. On to `O=C1CC[C@@]2(O)C3Cc4ccc(O)c5c4C2(CCN3CC2CC2)[C@H]1O5` (stereo partly drawn), for which the Potency entry was “inactive”. On the same count and under the same terms, with `O=S(=O)(O)c1cc(O)ccc1O` the entry was “inactive”; with `C[C@@H](Cc1ccccc1)NCCC(c1ccccc1)c1ccccc1`, “inactive”; with `COc1ccc(OC)c(C(O)C(C)N)c1` (stereo not drawn), “inactive”. Consider `Cn1sc(Cl)cc1=O`, for which the Potency entry was “inactive”. Turning to `CCCCNCC(O)c1ccc(O)cc1` (stereo not drawn), the Potency was 1.81 µM (active). On to `CCC1C(C)=NN=C(c2ccc(OC)c(OC)c2)c2cc(OC)c(OC)cc21` (stereo not drawn), for which the Potency is 7.21 µM (active).

Turning to `CCC1(CC)C(=O)NC(=O)N(C)C1=O`, the Potency result is “inactive”. With `CC(C)(O)C1C2OC(=O)C1C1(O)CC3OC34C(=O)OC2C14C` (stereo not drawn), the Potency result is “inactive”. Still for that read-out and setting: with `CN1[C@@H]2CC[C@H]1CC(OC1c3ccccc3CCc3ccccc31)C2` (stereo partly drawn) the entry was “inactive”; with `CNC(=O)Oc1ccccc1C(=O)Nc1ccccc1`, “inactive”; with `C=CCC1(C(C)CCC)C(=O)N=C(S)NC1=O` (stereo not drawn), “inactive”. Still for that read-out and setting: with `O=C(OCCN1CCCCC1)C(O)(c1ccccc1)c1ccccc1` the entry was “inactive”; with `CCCC(C)C1(CC)C(=O)NC(=O)NC1=O` (stereo not drawn), “inactive”.

Values taken from PubChem BioAssay (NCATS).
